This note sets out measurements from PubChem BioAssay AID2284161 (EPA ToxCast).

What is called AC50 is the concentration at which the activity in the assay is half-maximal.

Activity calls are given as the source filed them. Rule for the calls: active = hit-call score of the fitted dose curve at least 0.9, where 1 is the maximum; inactive = score below 0.9.

The target in the assay is human Serotonin Receptor 5-HT6 Agonism, HTR6 (gene 3362) (UniProt P50406). The assay can be described thus: ERF_FR_GPCR_hHTR6: Eurofins (ERF) G Protein-Coupled Receptor (GPCR) Radioligand Binding LeadHunter Assay for human Serotonin Receptor 5-HT6 Agonism. The procedure: ERF_FR_GPCR_hHTR6 is a biochemical, single-readout assay that uses extracted gene-proteins in a cell-free assay. Measurements were taken 2 hour after chemical dosing in a 96-well plate. See 5-HT6 Human Serotonin GPCR Binding (Agonist Radioligand) Assay, Cerep.ERF_FR_GPCR_hHTR6 is an assay component calculated from the ERF_FR_GPCR_hHTR6 assay. It is designed to measure radioligand binding using a type of binding reporter as detected by scintillation counting with radiometry technology.Data from the assay component ERF_FR_GPCR_hHTR6 was analyzed at the assay endpoint, ERF_FR_GPCR_hHTR6, in the positive analysis fitting direction relative to DMSO as the negative control and baseline of activity. Using a type of binding reporter, gain-of-signal activity can be used to understand changes in binding as they relate to gene HTR6. To generalize the intended target to other relatable targets, this assay endpoint is annotated to the gpcr intended target family, where the subfamily is serotonin.
Sequence of human Serotonin Receptor 5-HT6 Agonism, HTR6 (gene 3362) (P50406 whole entry, looked up): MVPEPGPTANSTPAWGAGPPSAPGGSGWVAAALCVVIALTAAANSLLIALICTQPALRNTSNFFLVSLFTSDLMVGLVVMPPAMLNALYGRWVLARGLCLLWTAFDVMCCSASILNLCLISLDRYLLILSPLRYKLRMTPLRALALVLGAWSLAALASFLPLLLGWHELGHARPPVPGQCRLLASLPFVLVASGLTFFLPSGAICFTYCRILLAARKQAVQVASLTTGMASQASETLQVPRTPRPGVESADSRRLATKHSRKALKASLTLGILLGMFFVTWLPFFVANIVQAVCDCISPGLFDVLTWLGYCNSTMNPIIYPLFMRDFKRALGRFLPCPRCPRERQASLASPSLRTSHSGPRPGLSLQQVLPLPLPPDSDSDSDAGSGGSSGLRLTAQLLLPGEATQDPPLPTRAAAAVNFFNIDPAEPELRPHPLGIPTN
Human cells are incubated for 120 minutes at 37 C with [3H]LSD ligand (2 nM) and serotonin as control inhibitor. Test Sample Requirements: Minimum for 1) Screen: 60 ul of 10 mM stock -OR- 1 mg (pre-weighed) for 10 uM final testing. 2) Dose Response: 90 ul of 10 mM stock -OR- 1 mg (pre-weighed) for a top concentration at 10 uM.
Take `O=C(/C=C/c1ccc(O)cc1)CC(=O)/C=C/c1ccc(O)cc1`: the AC50 is 2.7 µM (active).
